# Experimental data as given in the supplement of paper PMC6763611.
# System: Plasmodium falciparum NF54
# Test: growth inhibition relative to untreated control; higher = more inhibition
# Details: 72 h
# Procedure, shortened: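 Growth inhibition was measured by SYBR Green fluorescence, normalised to untreated wells and corrected for background from uninfected erythrocytes. The parasites were P. falciparum NF54 ring stages (1% hematocrit, 1% parasitemia) exposed to single 5 μM or 1 μM doses of test compounds for 72 h at 37 °C, in either minimal RPMI or minimal RPMI containing 2.2 μM folate, 7.3 μM pABA, 7.3 μM pHBA, 111 μM tyrosine, 90 μM phenylalanine and tryptophan.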
# [1] = 1 µM, MM + chorismate end-products (CM screening medium)
# [2] = 5 µM, MM + chorismate end-products (CM screening medium)
Compound,growth inhibition [1] [%],"growth inhibition (1 µM, minimal medium (MM)) [%]",growth inhibition [2] [%],"growth inhibition (5 µM, minimal medium (MM)) [%]"
Nc1c2c(nc3sc4c(c13)CCCC4)CCCC2,2.72,13.8,52.3,13.1
CO/C=C(/C(=O)OC)c1ccccc1Oc1cc(Oc2ccccc2C#N)ncn1,96,94.7,90.4,92.2
O=C1O[C@@H](COc2ccon2)CN1c1cc(F)c(C2=CCN(Cc3ccccc3)CC2)c(F)c1,13.6,< 0,54.4,28.6
